# Test results as given in PubChem BioAssay.
# Several values for one entry are separate records, joined by “and”; a condition that tells them apart may be missing. Equal values may be shown once. Results filed as inconclusive are left out. Where a structure was tested more than once in an assay, its records may differ in their call. Activity calls are given as the source filed them.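 Rule for the calls, unless noted: active = compounds whose cell count with miR-34 switched on is under 0.7 times the count with it off; inactive = the rest.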
# Key:
# [1] = stimulators of nuclear beta-catenin in C2C12, primary screen, imaging, WNT3A-conditioned medium, mouse C2C12, NPC library (AID 1117326; in the data active = nuclear beta-catenin stimulation mostly above about 4.2%, no sharp cut-off; inactive = mostly below about 10%; note: reference of the scale not given here); settings: stronger effect = higher value
# [2] = stimulators of insulin release from INS-1E, primary screen, cell-based, 5 mM glucose, NPC library (AID 1117329;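 active = compound raises insulin release from rat beta cells at 5 mM glucose, no numeric limit stated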; note: reference of the scale not given here); settings: rat INS-1E insulin secretion, at 10 µM, stronger effect = higher value
# [3] = growth inhibition of GSK3B-pretreated HCT116 cells – cell-based, CellTiter-Glo, 0.2 to 20 µM (AID 1117336;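 active = compounds lowering colon cancer cell viability after pretreatment blocking the GSK3B kinase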); settings: HCT116 viability after GSK3B inhibitor, at 20 µM, stronger effect = higher value
# [4] = inhibition of endothelial tube formation, primary screen, imaging, VEGF stimulated, CD31 staining, tube area, NPC library (AID 1117340;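 active = compound that reduces growth-factor-driven endothelial tube area in a mixed cell culture, no cutoff stated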); settings: VEGF-stimulated ADSC/ECFC co-culture, at 10 µM, stronger effect = higher value
# [5] = glucagon-like peptide 1 release enhancers, primary assay, NCI-H716 cell line, NPC library (AID 1117341;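 active = compound raises GLP1 secretion from the human gut endocrine cells, with no numeric limit stated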; note: reference of the scale not given here); settings: NCI-H716 cells, at 10 µM, stronger effect = higher value
# [6] = HCT116 colon cancer cell growth inhibition, primary screen, CellTiter-Glo luminescence, NPC library (AID 1117342;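 active = compounds that lower survival of HCT116 colon cancer cells in the luminescence readout, no numeric limit stated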); settings: at 20 µM (top of the series)
# [7] = CellTiter-Glo luminescent readout of SW480 viability loss, NPC library primary (AID 1117343;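 active = compounds that lower viability of the colon cancer cells in the luminescence readout, with no numeric limit stated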); settings: CellTiter-Glo luminescence; at 20 µM (top of the series) unless noted
# [8] = decreased DLD-1 cellular survival, CellTiter-Glo luminescent readout, NPC compound collection, primary HTS (AID 1117346;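 active = compounds that lower survival of DLD-1 colon cancer cells in the luminescence readout, no cutoff given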); settings: DLD-1 viability, CellTiter-Glo luminescence; at 20 µM (top of the series)
# [9] = tested on: Aerobactin synthetase IucA (Klebsiella pneumoniae); assay: IucA aerobactin synthetase inhibitors, biochemical, Tocris library, absorbance (AID 1345561; call rule not given here;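 note: 100% = enzyme without compound and 0% = no enzyme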); settings: purified IucA enzyme assay, absorbance (OD) read-out; stronger effect = lower value;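 tested at 8 µM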
# [10] = sensitizers of A549 cells to miR-34 induction, primary screen, imaging, A549 dox-inducible miR-34, nuclei and caspase counts (AID 1347080); settings: A549 miR-34 inducible, Hoechst nuclei count, 48 h
# [11] = viability rescue of complex I mutant cybrids, primary screen, cell-based, galactose medium, ATP luminescence (AID 1645843;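 active = z-score of at least 1.8 in each of two replicates, scored against plate mean and spread of sample wells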;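 note: positive z means more ATP and so rescue of galactose-driven cybrid death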); settings: complex I mutant cybrid cells, 72 h, stronger effect = higher value
# [12] = survival rescue of mitochondrial mutant cells in low glucose, primary screen, MELAS cybrids, Rieske KO mouse fibroblasts, CellTiter-Glo (AID 1508586;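 active = mean z-score across replicates of 1.96 or higher in either the MELAS or the Rieske mutant cell line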;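 note: z relative to plate mean and SD of compound and empty wells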)
# [13] = growth inhibition of DIPG glioma cells, dose response, cell-based, JHH-DIPG-1, MIPE4.0, CellTiter-Glo, qHTS (AID 1347062; cut-off not given, nearly all actives have AC50 up to about 27 µM); settings: JHH-DIPG-1 viability, CellTiter-Glo ATP luminescence
# [14] = SU-DIPG-XXV glioma cell viability, MIPE5.0 library, qHTS (AID 1347068; cut-off not given, nearly all actives have IC50 up to about 30 µM)
# [15] = growth inhibition of DIPG glioma cells, dose response, cell-based, SU-DIPG-XIII, MIPE4.0, CellTiter-Glo, qHTS (AID 1347061; cut-off not given, nearly all actives have AC50 up to about 37 µM;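 note: cells exposed to compound for 48 hours before readout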); settings: SU-DIPG-XIII viability, CellTiter-Glo ATP luminescence
# [16] = liver-stage malaria parasite growth inhibition, primary screen, cell-based, HepG2, luciferase luminescence, HepG2 viability (AID 624349; in the data active = parasite load remaining mostly below about 12%, no sharp cut-off; inactive = mostly above about 10%;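 note: 100% = mean of DMSO negative control wells on the same plate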); settings: P. berghei liver stage in HepG2, luciferase luminescence, concentration not given here; parasite load remaining: stronger effect = lower value; viability: measured here: HepG2 viability without parasites
# [17] = stronger effect = lower value, cell number ratio, induced over uninduced
# [18] = measured here: relative caspase fold change +Dox/-Dox
# [19] = measured here: total cells with miR-34 induction, stronger effect = lower value
# [20] = measured here: total cells without miR-34 induction
# [21] = MELAS cybrid survival, CellTiter-Glo 48 h, stronger effect = higher value
# [22] = Rieske KO mouse fibroblast survival, CellTiter-Glo 72 h
compound,measurement,setting,value
O=C1OC(OC(=O)c2cccnc2Nc2cccc(C(F)(F)F)c2)c2ccccc21 (centres undefined),nuclear beta-catenin stimulation,[1]; at 10 µM,21.1% (inactive)
same,nuclear beta-catenin stimulation,"[1]; stimulation, at 2 µM",11%
same,insulin secretion stimulation,[2],2.7% (inactive)
same,viability decrease,[3],17.5% (inactive)
same,tube area decrease,[4],72.7% (active)
same,GLP1 secretion stimulation,[5],1.3% (inactive)
same,inhibition of viability,[6],10.2% (inactive)
same,viability decrease (inhibition),[7],115% (active)
same,viability decrease (inhibition),[8],31.2% (inactive)
same,remaining activity,[9],120% (inactive)
same,fold change,[10]; [17],0.992 (inactive)
same,fold change,[10]; [18],1.33
same,cell count,[10]; [19],7990
same,cell count,[10]; [20],8060
same,z-score,[11],-0.625 (inactive)
CC[N+](CC)(CCNC(=O)C(=O)NCC[N+](CC)(CC)Cc1ccccc1Cl)Cc1ccccc1Cl,nuclear beta-catenin stimulation,[1]; at 10 µM,0.3% (inactive)
same,nuclear beta-catenin stimulation,"[1]; stimulation, at 2 µM",3.3%
same,insulin secretion stimulation,[2],0.9% (inactive)
same,viability decrease,[3],-14.5% (inactive)
same,tube area decrease,[4],-8.9% (inactive)
same,GLP1 secretion stimulation,[5],2.4% (inactive)
same,inhibition of viability,[6],2.83% (inactive)
same,viability decrease (inhibition),[7],6.4% (inactive)
same,viability decrease (inhibition),[8],-9.9% (inactive)
same,remaining activity,[9],122% (inactive)
same,fold change,[10]; [17],0.939 (inactive)
same,fold change,[10]; [18],1.05
same,cell count,[10]; [19],8990
same,cell count,[10]; [20],9570
same,z-score,[11],0.25 (inactive)
CCOC(=O)[C@H](CCc1ccccc1)N[C@@H](C)C(=O)N1Cc2cc(OC)c(OC)cc2C[C@H]1C(=O)O,nuclear beta-catenin stimulation,[1]; at 10 µM,-0.5% (inactive)
same,nuclear beta-catenin stimulation,"[1]; stimulation, at 2 µM",1.6%
same,insulin secretion stimulation,[2],0.3% (inactive)
same,viability decrease,[3],-1.4% (inactive)
same,tube area decrease,[4],78.4% (active)
same,GLP1 secretion stimulation,[5],0.3% (inactive)
same,inhibition of viability,[6],6.7% (inactive)
same,viability decrease (inhibition),[7],-2.3% (inactive)
same,viability decrease (inhibition),[8],3.7% (inactive)
same,remaining activity,[9],110% (inactive)
same,fold change,[10]; [17],0.937 (inactive)
same,fold change,[10]; [18],1.79
same,cell count,[10]; [19],7700
same,cell count,[10]; [20],8220
same,z-score,[11],-0.04 (inactive)
O=C1c2ccccc2S(=O)(=O)N1CCCCN1CCN(c2ncccn2)CC1,nuclear beta-catenin stimulation,[1]; at 10 µM,-1.2% (inactive)
same,nuclear beta-catenin stimulation,"[1]; stimulation, at 2 µM",1.3%
same,insulin secretion stimulation,[2],3.3% (inactive)
same,viability decrease,[3],-7% (inactive)
same,tube area decrease,[4],4.9% (inactive)
same,GLP1 secretion stimulation,[5],-1.9% (inactive)
same,inhibition of viability,[6],7.2% (inactive)
same,viability decrease (inhibition),[7],-2.4% (active)
same,viability decrease (inhibition),[8],-2.8% (inactive)
same,remaining activity,[9],111% (inactive)
same,fold change,[10]; [17],0.855 (inactive)
same,fold change,[10]; [18],1.78
same,cell count,[10]; [19],8330
same,cell count,[10]; [20],9750
same,z-score,[12]; [21],-0.295 (inactive)
same,z-score,[12]; [22],-0.0604
same,z-score,[11],0.135 (inactive)
CC1(CN2CCC(n3c(=O)[nH]c4ccccc43)CC2)OCc2ccccc2-n2cccc21 (centres undefined),nuclear beta-catenin stimulation,[1]; at 10 µM,2.3% (inactive)
same,nuclear beta-catenin stimulation,"[1]; stimulation, at 2 µM",2%
same,insulin secretion stimulation,[2],-3.4% (inactive)
same,viability decrease,[3],78.6% (active)
same,tube area decrease,[4],7.2% (inactive)
same,GLP1 secretion stimulation,[5],3.3% (inactive)
same,inhibition of viability,[6],113% (active)
same,viability decrease (inhibition),[7],146% (active)
same,viability decrease (inhibition),[8],101% (active)
same,remaining activity,[9],97.5% (inactive)
same,outcome,[13],inactive
same,outcome,[14],inactive
same,fold change,[10]; [17],0.899 (inactive)
same,fold change,[10]; [18],1.14
same,cell count,[10]; [19],6010
same,cell count,[10]; [20],6680
same,z-score,[11],-0.665 (inactive)
C[C@@H](CN1CC(=O)NC(=O)C1)N1CC(=O)NC(=O)C1,nuclear beta-catenin stimulation,[1]; at 10 µM,9.7% (inactive)
same,nuclear beta-catenin stimulation,"[1]; stimulation, at 2 µM",13.9%
same,insulin secretion stimulation,[2],5.3% (inactive)
same,viability decrease,[3],70.9% (active)
same,tube area decrease,[4],37.9% (inactive)
same,GLP1 secretion stimulation,[5],-2.7% (inactive)
same,inhibition of viability,[6],62% (active)
same,viability decrease (inhibition),[7],53.1% (active)
same,viability decrease (inhibition),[8],47.2% (inactive)
same,remaining activity,[9],106% (inactive)
same,outcome,[15],inactive
same,outcome,[14],inactive
same,fold change,[10]; [17],0.977 (inactive)
same,fold change,[10]; [18],1.07
same,cell count,[10]; [19],8720
same,cell count,[10]; [20],8920
same,z-score,[11],0.075 (inactive)
CCOC(=O)c1cnc2c(cnn2CC)c1NN=C(C)C,parasite load remaining,[16],33.1% (inactive)
same,viability,[16],68.5%
same,nuclear beta-catenin stimulation,[1]; at 10 µM,-1.1% (inactive)
same,nuclear beta-catenin stimulation,"[1]; stimulation, at 2 µM",1.4%
same,insulin secretion stimulation,[2],5.8% (inactive)
same,viability decrease,[3],-110% (inactive)
same,tube area decrease,[4],-6% (inactive)
same,GLP1 secretion stimulation,[5],0.7% (inactive)
same,inhibition of viability,[6],29.6% (inactive)
same,viability decrease (inhibition),[7],21.1% (inactive)
same,viability decrease (inhibition),[8],27.5% (inactive)
same,remaining activity,[9],115% (inactive)
same,fold change,[10]; [17],1 (inactive) and 0.89 (inactive) and 0.857 (inactive)
same,fold change,[10]; [18],1.06 and 0.8 and 1.84
same,cell count,[10]; [19],7810 and 7710 and 8880
same,cell count,[10]; [20],7780 and 8670 and 10400
same,z-score,[12]; [21],1.91
same,z-score,[12]; [22],2.39
same,z-score,[11],1.13 (inactive) and 2.63 (active) and 1.51 (inactive)
C[N+](C)(C)CC[N+]1(C)Cc2c(Cl)c(Cl)c(Cl)c(Cl)c2C1,nuclear beta-catenin stimulation,[1]; at 10 µM,4.4% (inactive)
same,nuclear beta-catenin stimulation,"[1]; stimulation, at 2 µM",2.6%
same,insulin secretion stimulation,[2],-0.5% (inactive)
same,viability decrease,[3],-1% (inactive)
same,tube area decrease,[4],7.3% (inactive)
same,GLP1 secretion stimulation,[5],2.6% (inactive)
same,inhibition of viability,[6],-4.53% (inactive)
same,viability decrease (inhibition),[7],2.9% (inactive)
same,viability decrease (inhibition),[8],-10.2% (inactive)
same,remaining activity,[9],115% (inactive)
same,fold change,[10]; [17],0.88 (inactive)
same,fold change,[10]; [18],1.79
same,cell count,[10]; [19],9090
same,cell count,[10]; [20],10300
same,z-score,[11],0.045 (inactive)
CCc1cc(Cl)c(OC)c(C(=O)NC[C@@H]2CCCN2CC)c1O,parasite load remaining,[16],103% (inactive)
same,viability,[16],87.5%
same,nuclear beta-catenin stimulation,[1]; at 10 µM,4.5% (inactive)
same,nuclear beta-catenin stimulation,"[1]; stimulation, at 2 µM",1.7%
same,insulin secretion stimulation,[2],5.2% (inactive)
same,viability decrease,[3],-86.7% (inactive)
same,tube area decrease,[4],2.8% (inactive)
same,GLP1 secretion stimulation,[5],5.8% (inactive)
same,inhibition of viability,[6],51.9% (active)
same,viability decrease (inhibition),[7],58.3% (active)
same,viability decrease (inhibition),[8],14.4% (inactive)
same,remaining activity,[9],112% (inactive)
same,fold change,[10]; [17],0.835 (inactive) and 0.921 (inactive)
same,fold change,[10]; [18],0.937 and 0.744
same,cell count,[10]; [19],7860 and 8160
same,cell count,[10]; [20],9410 and 8850
same,z-score,[12]; [21],0.117 (inactive)
same,z-score,[12]; [22],0.179
same,z-score,[11],-0.605 (inactive)
